# Measurements published in publication PMC11006913.
# Where a chain is given by its changes, count along the chain named.
# How the values were obtained:
# Experiment in all cases: PBM; 200 nM protein, PBS
# Details in all cases: dsDNA, one strand shown
# SIX6 [1] = target: T1, SIX6 (Homo sapiens, UniProt O95475 114-200, L167I)
# T1 sequence: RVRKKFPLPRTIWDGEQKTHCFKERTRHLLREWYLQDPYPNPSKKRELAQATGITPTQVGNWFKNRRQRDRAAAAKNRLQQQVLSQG
# SIX6 [2] = target: T2, SIX6 (Homo sapiens, UniProt O95475 114-200, L143V)
# T2 sequence: T1 sequence with L30V, I54L
# SIX6 [3] = target: T3, SIX6 (Homo sapiens, UniProt O95475 114-200, H141N)
# T3 sequence: T1 sequence with H28N, I54L
# SIX6 [4] = target: T4, SIX6 (Homo sapiens, UniProt O95475 114-200, T165P)
# T4 sequence: T1 sequence with T52P, I54L
# SIX6 [5] = target: T5, SIX6 (Homo sapiens, UniProt O95475 114-200, L167M)
# T5 sequence: T1 sequence with I54M
# SIX6 [6] = target: T6, SIX6 (Homo sapiens, UniProt O95475 114-200, L143M)
# T6 sequence: T1 sequence with L30M, I54L
# SIX6 [7] = target: T7, SIX6 (Homo sapiens, UniProt O95475 114-200, L143I)
# T7 sequence: T1 sequence with L30I, I54L
# SIX6 [8] = target: T8, SIX6 (Homo sapiens, UniProt O95475 114-200, T165G)
# T8 sequence: T1 sequence with T52G, I54L
# SIX6 [9] = target: T9, SIX6 (Homo sapiens, UniProt O95475 114-200, T139Q)
# T9 sequence: T1 sequence with T26Q, I54L
# SIX6 [10] = target: T10, SIX6 (Homo sapiens, UniProt O95475 114-200, T165A)
# T10 sequence: T1 sequence with T52A, I54L
# SIX6 [11] = target: T11, SIX6 (Homo sapiens, UniProt O95475 114-200, L167V)
# T11 sequence: T1 sequence with I54V
# SIX6 [12] = target: T12, SIX6 (Homo sapiens, UniProt O95475 114-200)
# T12 sequence: T1 sequence with I54L
# SIX6 [13] = target: T13, SIX6 (Homo sapiens, UniProt O95475 114-200, T165I)
# T13 sequence: T1 sequence with T52I, I54L
# NKX3-2 [14] = target: NKX3-2 (Homo sapiens, UniProt P78367 192-278, P234S)
# NKX3-2 (Homo sapiens, UniProt P78367 192-278, P234S), sequence (P78367 192-278 P234S): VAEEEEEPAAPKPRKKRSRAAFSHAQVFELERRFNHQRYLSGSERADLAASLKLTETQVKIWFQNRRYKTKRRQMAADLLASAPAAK
# NKX3-2 [15] = target: NKX3-2 (Homo sapiens, UniProt P78367 192-278)
# NKX3-2 (Homo sapiens, UniProt P78367 192-278), sequence (P78367 192-278): as the sequence (P78367 192-278 P234S) above, with S43P counted along it
Sequence,binding signal (SIX6 [1]),binding signal (SIX6 [2]),binding signal (SIX6 [3]),binding signal (SIX6 [4]),binding signal (SIX6 [5]),binding signal (SIX6 [6]),binding signal (SIX6 [7]),binding signal (SIX6 [8]),binding signal (SIX6 [9]),binding signal (SIX6 [10]),binding signal (SIX6 [11]),binding signal (SIX6 [12]),binding signal (SIX6 [13]),binding signal (NKX3-2 [14]),binding signal (NKX3-2 [15])
GATCCAGA,"10.5 upbm affinity estimate (log intensity, higher = more binding, comparable within an allelic series)","10 upbm affinity estimate (log intensity, higher = more binding, comparable within an allelic series)","10.4 upbm affinity estimate (log intensity, higher = more binding, comparable within an allelic series)","9.57 upbm affinity estimate (log intensity, higher = more binding, comparable within an allelic series)","10.1 upbm affinity estimate (log intensity, higher = more binding, comparable within an allelic series)","10.3 upbm affinity estimate (log intensity, higher = more binding, comparable within an allelic series)","10.1 upbm affinity estimate (log intensity, higher = more binding, comparable within an allelic series)","10.4 upbm affinity estimate (log intensity, higher = more binding, comparable within an allelic series)","10.6 upbm affinity estimate (log intensity, higher = more binding, comparable within an allelic series)","10.4 upbm affinity estimate (log intensity, higher = more binding, comparable within an allelic series)","10.3 upbm affinity estimate (log intensity, higher = more binding, comparable within an allelic series)","10.5 upbm affinity estimate (log intensity, higher = more binding, comparable within an allelic series)","10.3 upbm affinity estimate (log intensity, higher = more binding, comparable within an allelic series)",,
CGCGCTCC,"8.99 upbm affinity estimate (log intensity, higher = more binding, comparable within an allelic series)","8.9 upbm affinity estimate (log intensity, higher = more binding, comparable within an allelic series)","8.83 upbm affinity estimate (log intensity, higher = more binding, comparable within an allelic series)","9.01 upbm affinity estimate (log intensity, higher = more binding, comparable within an allelic series)","8.97 upbm affinity estimate (log intensity, higher = more binding, comparable within an allelic series)","9.06 upbm affinity estimate (log intensity, higher = more binding, comparable within an allelic series)","8.97 upbm affinity estimate (log intensity, higher = more binding, comparable within an allelic series)","8.86 upbm affinity estimate (log intensity, higher = more binding, comparable within an allelic series)","9.04 upbm affinity estimate (log intensity, higher = more binding, comparable within an allelic series)","8.97 upbm affinity estimate (log intensity, higher = more binding, comparable within an allelic series)","8.93 upbm affinity estimate (log intensity, higher = more binding, comparable within an allelic series)","8.91 upbm affinity estimate (log intensity, higher = more binding, comparable within an allelic series)","8.89 upbm affinity estimate (log intensity, higher = more binding, comparable within an allelic series)",,
GGCCGCCA,"8.71 upbm affinity estimate (log intensity, higher = more binding, comparable within an allelic series)","8.68 upbm affinity estimate (log intensity, higher = more binding, comparable within an allelic series)","8.73 upbm affinity estimate (log intensity, higher = more binding, comparable within an allelic series)","8.9 upbm affinity estimate (log intensity, higher = more binding, comparable within an allelic series)","8.74 upbm affinity estimate (log intensity, higher = more binding, comparable within an allelic series)","8.71 upbm affinity estimate (log intensity, higher = more binding, comparable within an allelic series)","8.7 upbm affinity estimate (log intensity, higher = more binding, comparable within an allelic series)","8.66 upbm affinity estimate (log intensity, higher = more binding, comparable within an allelic series)","8.63 upbm affinity estimate (log intensity, higher = more binding, comparable within an allelic series)","8.66 upbm affinity estimate (log intensity, higher = more binding, comparable within an allelic series)","8.8 upbm affinity estimate (log intensity, higher = more binding, comparable within an allelic series)","8.68 upbm affinity estimate (log intensity, higher = more binding, comparable within an allelic series)","8.7 upbm affinity estimate (log intensity, higher = more binding, comparable within an allelic series)",,
ATCGTGTC,"10.1 upbm affinity estimate (log intensity, higher = more binding, comparable within an allelic series)","9.87 upbm affinity estimate (log intensity, higher = more binding, comparable within an allelic series)","10.2 upbm affinity estimate (log intensity, higher = more binding, comparable within an allelic series)","9.63 upbm affinity estimate (log intensity, higher = more binding, comparable within an allelic series)","9.93 upbm affinity estimate (log intensity, higher = more binding, comparable within an allelic series)",,"9.97 upbm affinity estimate (log intensity, higher = more binding, comparable within an allelic series)","10.3 upbm affinity estimate (log intensity, higher = more binding, comparable within an allelic series)",,"10.3 upbm affinity estimate (log intensity, higher = more binding, comparable within an allelic series)",,"10.3 upbm affinity estimate (log intensity, higher = more binding, comparable within an allelic series)",,,
CGCAGAGC,"8.98 upbm affinity estimate (log intensity, higher = more binding, comparable within an allelic series)","8.91 upbm affinity estimate (log intensity, higher = more binding, comparable within an allelic series)","8.85 upbm affinity estimate (log intensity, higher = more binding, comparable within an allelic series)","9 upbm affinity estimate (log intensity, higher = more binding, comparable within an allelic series)","8.82 upbm affinity estimate (log intensity, higher = more binding, comparable within an allelic series)","8.9 upbm affinity estimate (log intensity, higher = more binding, comparable within an allelic series)","8.9 upbm affinity estimate (log intensity, higher = more binding, comparable within an allelic series)","8.85 upbm affinity estimate (log intensity, higher = more binding, comparable within an allelic series)","8.88 upbm affinity estimate (log intensity, higher = more binding, comparable within an allelic series)","8.97 upbm affinity estimate (log intensity, higher = more binding, comparable within an allelic series)","9.02 upbm affinity estimate (log intensity, higher = more binding, comparable within an allelic series)","8.83 upbm affinity estimate (log intensity, higher = more binding, comparable within an allelic series)","8.83 upbm affinity estimate (log intensity, higher = more binding, comparable within an allelic series)","10.6 upbm affinity estimate (log intensity, higher = more binding, comparable within an allelic series)","10.6 upbm affinity estimate (log intensity, higher = more binding, comparable within an allelic series)"
GGCGACCC,"8.98 upbm affinity estimate (log intensity, higher = more binding, comparable within an allelic series)","8.85 upbm affinity estimate (log intensity, higher = more binding, comparable within an allelic series)","9.03 upbm affinity estimate (log intensity, higher = more binding, comparable within an allelic series)","8.9 upbm affinity estimate (log intensity, higher = more binding, comparable within an allelic series)","8.99 upbm affinity estimate (log intensity, higher = more binding, comparable within an allelic series)","9.09 upbm affinity estimate (log intensity, higher = more binding, comparable within an allelic series)","8.97 upbm affinity estimate (log intensity, higher = more binding, comparable within an allelic series)","9.01 upbm affinity estimate (log intensity, higher = more binding, comparable within an allelic series)","9.15 upbm affinity estimate (log intensity, higher = more binding, comparable within an allelic series)","9.04 upbm affinity estimate (log intensity, higher = more binding, comparable within an allelic series)","8.91 upbm affinity estimate (log intensity, higher = more binding, comparable within an allelic series)","9.01 upbm affinity estimate (log intensity, higher = more binding, comparable within an allelic series)","9.02 upbm affinity estimate (log intensity, higher = more binding, comparable within an allelic series)",,
